A short description of assay [1]: qHTS of pediatric cancer cell lines to identify multiple opportunities for drug repurposing: Primary screen for control Hh wild type fibroblast cells (AID 1347106). Further: nearly all actives have a fitted effect of over 55% in size. The essentials:
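Viability after 48 h compound treatment at 37C, 500-1,000 cells/well, read as ATP luminescence with CellTiter-Glo. Primary screens used 11-point (MIPE, 0.78 nM-46 µM) or 8-point (NPC, 0.59 nM-46 µM) final concentrations; follow-up screens used 11-point dilutions.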
In general terms: In qHTS, concentration-response curves come from the screen itself.

Assay [2] in a line: qHTS of pediatric cancer cell lines to identify multiple opportunities for drug repurposing: Primary screen for Rh30 cells (AID 1347107). Further: nearly all actives have a fitted effect of over 75% in size. The essentials:
(§1)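 Cells (500-1,000/well) in growth media were settled 5 h at 37 degrees C, then given compounds for 48 h. Viability was read as CellTiter-Glo luminescence. Primary runs used MIPE at 11 points (0.78 nM-46 µM) and NPC at 8 points (0.59 nM-46 µM); follow-ups used 11 points.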

The nature of assay [3]: qHTS of pediatric cancer cell lines to identify multiple opportunities for drug repurposing: Confirmatory screen for A673 cells (AID 1347110).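 Further: cells exposed to compound for 48 h before the viability read; nearly all actives have a fitted effect of over 65% in size.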 Summed up:
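qHTS titration format: primary MIPE 0.78 nM-46 µM (11 pts), NPC 0.59 nM-46 µM; confirmation 11 pts. 48 h, CTG luminescence.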

A short description of assay [4]: qHTS of pediatric cancer cell lines to identify multiple opportunities for drug repurposing: Confirmatory screen for SK-N-MC cells (AID 1347111).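 Further: cells exposed to compound for 48 h before the readout; nearly all actives have a fitted effect of over 70% in size.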 Summed up:
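Metabolically active cells were quantified by ATP-dependent luminescence (CellTiter-Glo, 15 min at room temperature) following 48 h treatment. Cells had been plated at 500-1,000 per well and settled for 5 h beforehand.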

Assay [5] in a line: qHTS of pediatric cancer cell lines to identify multiple opportunities for drug repurposing: Confirmatory screen for BT-12 cells (AID 1347112). Further: nearly all actives have a fitted effect of over 55% in size. The essentials: as §1
Assay [6] in a line: qHTS of pediatric cancer cell lines to identify multiple opportunities for drug repurposing: Confirmatory screen for DAOY cells (AID 1347114). Further: nearly all actives have a fitted effect of over 65% in size. Summed up:
(§2)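 Viability measured as metabolically active cells via CellTiter-Glo luminescence following 48 hours of compound exposure, 11-point dilutions in confirmatory testing. 500-1,000 cells/well plated 5 hours before dosing; controls were DMSO and 2.3 µM bortezomib.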

The nature of assay [7]: qHTS of pediatric cancer cell lines to identify multiple opportunities for drug repurposing: Confirmatory screen for BT-37 cells (AID 1347117). Further: nearly all actives have a fitted effect of over 55% in size. The essentials:
as §1

Assay [8] can be described thus: qHTS of pediatric cancer cell lines to identify multiple opportunities for drug repurposing: Confirmatory screen for TC32 cells (AID 1347118).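 Further: cells exposed to compound for 48 h before the read; nearly all actives have a fitted effect of over 65% in size.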 The essentials: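 Measured quantity: luminescence from CellTiter-Glo, reflecting metabolically active TC32 cells following 48 h of compound. Curves came straight from multi-point titrations, with 8 or 11 points in primary and 11 in confirmatory screening.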

A short description of assay [9]: qHTS of pediatric cancer cell lines to identify multiple opportunities for drug repurposing: Confirmatory screen for control Hh wild type fibroblast cells (AID 1347121). Further: nearly all actives have a fitted effect of over 70% in size. The essentials:
as §1

Assay [10] is described as follows: qHTS of pediatric cancer cell lines to identify multiple opportunities for drug repurposing: Confirmatory screen for Rh41 cells (AID 1347123). Further: nearly all actives have a fitted effect of over 60% in size. Summed up: as §1
Assay [11] can be described thus: qHTS of pediatric cancer cell lines to identify multiple opportunities for drug repurposing: Confirmatory screen for RD cells (AID 1347124).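 Further: cells exposed to compound for 48 h before viability readout; nearly all actives have a fitted effect of over 65% in size.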 The essentials: as §1
A short description of assay [12]: qHTS of pediatric cancer cell lines to identify multiple opportunities for drug repurposing: Confirmatory screen for Rh18 cells (AID 1347125). Further: nearly all actives have a fitted effect of over 55% in size. Summed up:
as §1

Assay [13] in a line: qHTS of pediatric cancer cell lines to identify multiple opportunities for drug repurposing: Confirmatory screen for Rh30 cells (AID 1347126). Further: nearly all actives have a fitted effect of over 55% in size. Summed up:
as §1

Assay [14] can be described thus: qHTS of pediatric cancer cell lines to identify multiple opportunities for drug repurposing: Primary screen for Rh41 cells (AID 1347108). Further: nearly all actives have a fitted effect of over 70% in size. The essentials: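 Luminescence from CellTiter-Glo served as readout of metabolically active cells after 48 h compound exposure. Titrations: MIPE 11-point, from 0.78 nM; NPC 8-point, from 0.59 nM (final). Concentration-response curves came straight from the primary screen.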

A short description of assay [15]: qHTS of pediatric cancer cell lines to identify multiple opportunities for drug repurposing: Confirmatory screen for NB-EBc1 cells (AID 1347115).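 Further: cells exposed to compound for 48 h before the viability read; nearly all actives have a fitted effect of over 45% in size.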 The essentials:
as §1

Assay [16] in a line: qHTS of pediatric cancer cell lines to identify multiple opportunities for drug repurposing: Confirmatory screen for NB1643 cells (AID 1347109). Further: nearly all actives have a fitted effect of over 45% in size. The essentials: as §1
Assay [17] is described as follows: qHTS of pediatric cancer cell lines to identify multiple opportunities for drug repurposing: Confirmatory screen for LAN-5 cells (AID 1347113). Further: nearly all actives have a fitted effect of over 65% in size. The essentials:
as §1

Assay [18] in a line: qHTS of pediatric cancer cell lines to identify multiple opportunities for drug repurposing: Confirmatory screen for SJ-GBM2 cells (AID 1347116). Further: nearly all actives have a fitted effect of over 60% in size. The essentials: as §2
A short description of assay [19]: qHTS of pediatric cancer cell lines to identify multiple opportunities for drug repurposing: Confirmatory screen for MG 63 (6-TG R) cells (AID 1347119). Further: nearly all actives have a fitted effect of over 55% in size. Summed up:
as §1

A short description of assay [20]: qHTS of pediatric cancer cell lines to identify multiple opportunities for drug repurposing: Confirmatory screen for U-2 OS cells (AID 1347122). Further: nearly all actives have a fitted effect of over 65% in size. Summed up:
as §1

Results filed as inconclusive are left out. Activity calls are given as the source filed them. The call rests on the fitted dose curve; in most records, active means well fitted curve in the direction sought with a large enough effect; inconclusive means small, poorly fitted or top-dose-only effect, or another doubt; inactive means no such curve, though single readings can be large; an effect the other way counts as inactive or inconclusive.
Potency means the concentration at half of the fitted maximal effect.

With `C[C@@H]1[C@@H](C(=O)C[C@H]2O[C@@H]3O[C@]4(C)CC[C@@H]5[C@H](C)CC[C@@H]([C@H]2C)[C@@]35OO4)O[C@@H]2O[C@]3(C)CC[C@H]4[C@H](C)CC[C@@H]1[C@@]24OO3`, the Potency entry in assay [1], in [2], in [6], in [9] and in assay [12] was “inactive” throughout. Further, the Potency was 6.57 µM (active) in [3]; 2.93 µM (active) in assay [4]; 14.7 µM (active) in assay [5]; 1.65 µM (active) in [7]; 9.27 µM (active) in assay [8]; 0.928 µM (active) in assay [10]. Further, the Potency in assay [11] is 0.737 µM (active); in [13], 13.1 µM (active).

Regarding `O=C(O)c1ccc2[nH]cc(CCCCN3CC=C(c4ccccc4)CC3)c2c1`, the Potency entry in assay [1], in assay [2] and in [14] was “inactive” each time.

Take `CC(O)(CS(=O)(=O)c1ccc(F)cc1)C(=O)Nc1ccc(C#N)c(C(F)(F)F)c1` (stereo not given): the Potency in assay [2] and in assay [14] was 3.72 µM (active) throughout.

In the case of `CC(C)CC(N(C)C)C1(c2ccc(Cl)cc2)CCC1` (stereo not given), the Potency result in assay [1], in assay [2], in assay [14], in assay [6], in assay [15] and in assay [10] was “inactive” in each case. Besides, the Potency in assay [8] is 23.3 µM (active); in [12] it was 20.8 µM (active).

As for `C[C@H]1O[C@@H](O[C@H]2[C@@H](O)C[C@H](O[C@H]3[C@@H](O)C[C@H](O[C@H]4CC[C@@]5(C)[C@H](CC[C@@H]6[C@@H]5CC[C@]5(C)[C@@H](C7=CC(=O)OC7)CC[C@]65O)C4)O[C@@H]3C)O[C@@H]2C)C[C@H](O)[C@@H]1O`, the Potency in [1] is 0.841 µM (active); in [16], 0.329 µM (active); in assay [3], 0.465 µM (active); in assay [4], 0.131 µM (active); in assay [5] it was 0.185 µM (active); in assay [17], 0.233 µM (active). Further, the Potency is 0.0657 µM (active) in [6]; 0.233 µM (active) in [18]; 0.0585 µM (active) in assay [7]; 0.0827 µM (active) in assay [8]; 0.0465 µM (active) in [19]; 0.165 µM (active) in assay [20]. For the same compound, the Potency in [10] is 0.0737 µM (active); in assay [11], 0.104 µM (active); in assay [13], 0.329 µM (active). For the same compound, the Potency entry in [2] is “inactive”.

As to `C[C@@H]1[C@@H](CC(C[C@H]2O[C@@H]3O[C@]4(C)CC[C@@H]5[C@H](C)CC[C@@H]([C@H]2C)[C@@]35OO4)C[S+](=O)([O-])c2ccc(COC(=O)N(C)C)cc2)O[C@@H]2O[C@]3(C)CC[C@H]4[C@H](C)CC[C@@H]1[C@@]24OO3` (stereo not given in full), the Potency result in [1] and in [2] was “inactive” each time. The Potency in assay [16] is 0.414 µM (active); in assay [4], 0.293 µM (active); in assay [5], 0.657 µM (active); in [17] it was 1.04 µM (active); in assay [6], 1.04 µM (active); in [15], 0.928 µM (active). The Potency in assay [18] was 1.65 µM (active); in assay [7], 0.233 µM (active); in [8], 0.585 µM (active); in assay [19], 2.33 µM (active); in assay [9] it was 13.1 µM (active); in [10], 0.0827 µM (active). The Potency in assay [13] is 4.65 µM (active).

For the compound `CC[C@@H](CO)NC(=O)[C@@H]1C=C2c3cccc4[nH]cc(c34)C[C@H]2N(C)C1`, the Potency entry in assay [1], in assay [2] and in assay [14] was “inactive” each time.

On to `N[C@@H]1C[C@H]1c1ccccc1`, for which the Potency result in assay [1], in [2] and in assay [14] was “inactive” throughout.

Consider `CNC(=O)c1ccc(N2C(=S)N(c3ccc(C#N)c(C(F)(F)F)c3)C(=O)C23CCC3)cc1F`, for which the Potency was 13.2 µM (active) in [1] and 11.8 µM (active) in [14].

`CCCN1CCC[C@@H]2Cc3nc(N)ncc3C[C@H]21`: the Potency entry in [1], in assay [2] and in assay [14] was “inactive” in each case.

For the compound `O=P1(NCCCl)OCCCN1CCCl` (stereo not given), the Potency entry in assay [1], in assay [2], in assay [16], in assay [3], in assay [4] and in [5] was “inactive” in each case. In addition, the Potency entry in assay [17], in [6], in assay [15], in assay [18], in assay [7] and in assay [8] was “inactive” throughout. The Potency entry in assay [19], in assay [9], in assay [20], in [10], in assay [11] and in assay [12] was “inactive” in each case. For the same compound, in assay [13], the Potency entry was “inactive”.

On to `c1ccc2c(c1)OCC(C1=NCCN1)O2` (stereo not given), for which, in assay [2], the Potency entry was “inactive”.

Take `C[C@]12CCC(=O)C(O)=C1CC[C@@H]1[C@@H]2CC[C@]2(C)C(=O)CC[C@@H]12`: the Potency result in [1], in assay [2] and in assay [14] was “inactive” in each case.

In the case of `Nc1ccncc1`, the Potency entry in [1], in assay [2] and in assay [14] was “inactive” in each case.

Consider `CCN(CC)C(=O)N[C@@H]1C=C2c3cccc4[nH]cc(c34)C[C@@H]2N(C)C1`, for which the Potency result in [1], in [2] and in assay [14] was “inactive” each time.

Take `COC[C@@H](NC(C)=O)C(=O)NCc1ccccc1`: the Potency result in assay [1], in assay [2], in assay [14], in assay [16], in [3] and in assay [5] was “inactive” each time. Moreover, the Potency result in [17], in assay [15], in [7], in [19], in assay [9] and in [12] was “inactive” each time.

Regarding `O=c1[nH]c2ccccc2n1CCCN1CCC(n2c(=O)[nH]c3cc(Cl)ccc32)CC1`, the Potency result in assay [1], in assay [2] and in assay [14] was “inactive” throughout. Besides, the Potency was 7.37 µM (active) in [16]; 26.1 µM (active) in [3]; 5.22 µM (active) in [4]; 9.27 µM (active) in assay [17]; 23.3 µM (active) in assay [6]; 16.5 µM (active) in assay [15]. In addition, the Potency in assay [18] is 13.1 µM (active); in assay [7] it was 8.27 µM (active); in assay [8], 3.29 µM (active); in assay [19], 6.57 µM (active); in assay [10], 16.5 µM (active); in assay [12], 9.27 µM (active). The Potency in assay [13] is 7.37 µM (active).

Turning to `C=C(C)[C@H]1Cc2c(ccc3c2O[C@@H]2COc4cc(OC)c(OC)cc4[C@@H]2C3=O)O1`, the Potency entry in assay [1], in assay [2], in assay [20], in assay [11] and in assay [13] was “inactive” each time. The Potency in assay [14] is 1.06 µM (active); in assay [3] it was 3.69 µM (active); in assay [4] it was 1.65 µM (active); in [5] it was 2.61 µM (active); in assay [17], 1.17 µM (active); in [15] it was 0.293 µM (active). The Potency was 2.61 µM (active) in assay [7], 0.329 µM (active) in [8], 0.0329 µM (active) in [19] and 0.117 µM (active) in assay [9].

For `CCC1(C2=NCCN2)Cc2ccccc2O1` (stereo not given), the Potency entry in assay [1], in [2] and in [14] was “inactive” throughout.

With `Oc1cccc2cccnc12`, the Potency entry in assay [2] is “inactive”.

Consider `N[C@@H](Cc1ccc(Oc2cc(I)c(O)c(I)c2)c(I)c1)C(=O)O`, for which the Potency result in [1], in assay [2] and in [14] was “inactive” in each case.

Turning to `C#CCOC(C(=O)OCCN(C)C)(c1ccccc1)c1ccccc1`, the Potency result in assay [1], in [2] and in [14] was “inactive” each time.

The values are drawn from PubChem BioAssay (NCATS).
